One may read the inhibition as the drop in the measured response relative to a control, in per cent.

Hit rate of the full screen: of about 340,000 compounds, about 2,100 (0.62%) were called active.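 The calls were made as follows: active = first-screen hits whose inhibition reached a set limit at any dose in the follow-up dose series; inconclusive = inhibition above the set first-screen limit but never retested; inactive = the rest.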 These entries were drawn from the full list. Measured potencies and affinities stand elsewhere.

In this test the target is Rac GTPase-activating protein 1 (Homo sapiens) (UniProt Q9H0H5). Kind of test: blockers of MgcRacGAP-driven Rac1 GTP hydrolysis – biochemical, ADP Hunter fluorescence, primary and confirmatory, confirmation (AID 624330).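 Also: fluorescence reports GDP produced by GAP-driven GTP hydrolysis.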 The conditions noted are these: MgcRacGAP-stimulated Rac1 GTP hydrolysis, at 30 µM, hits give high values, GST-tagged Rac1 F28L mutant substrate.
Chain of Rac GTPase-activating protein 1 (Homo sapiens) (Q9H0H5 whole entry, looked up): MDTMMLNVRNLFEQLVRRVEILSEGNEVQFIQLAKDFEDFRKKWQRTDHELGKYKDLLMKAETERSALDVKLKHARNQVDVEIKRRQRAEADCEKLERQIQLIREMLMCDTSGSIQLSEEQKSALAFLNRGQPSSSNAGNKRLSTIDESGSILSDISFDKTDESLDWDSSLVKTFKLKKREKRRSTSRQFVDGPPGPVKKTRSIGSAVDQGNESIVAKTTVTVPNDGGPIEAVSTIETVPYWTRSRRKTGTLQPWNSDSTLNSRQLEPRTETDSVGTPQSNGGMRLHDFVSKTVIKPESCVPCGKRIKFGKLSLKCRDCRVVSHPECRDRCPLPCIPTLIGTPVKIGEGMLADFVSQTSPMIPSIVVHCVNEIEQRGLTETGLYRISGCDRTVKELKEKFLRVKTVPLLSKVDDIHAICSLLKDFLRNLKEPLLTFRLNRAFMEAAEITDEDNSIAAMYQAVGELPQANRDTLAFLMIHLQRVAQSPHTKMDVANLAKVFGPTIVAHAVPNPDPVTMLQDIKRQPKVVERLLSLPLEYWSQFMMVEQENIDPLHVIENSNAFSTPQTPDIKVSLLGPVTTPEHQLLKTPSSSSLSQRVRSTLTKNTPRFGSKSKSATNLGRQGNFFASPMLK
As to `OCCCNCc1cccc2ccccc12`, the inhibition was -2.77% (inactive).

Consider `OCCCNc1c2ccccc2nc2ccccc12`, for which the inhibition was 9.86% (inactive).

In the case of `COCCCNC(=O)C[C@H]1C[C@H](C(=O)N(C(C)C)C(C)C)[C@@]2(C)c3[nH]c4ccc(Cl)cc4c3CCN2C1=O`, the inhibition is 4.5% (inactive).

On to `Cc1ccc(S(=O)(=O)NNC(=O)CCC(=O)Nc2ccccc2Cl)cc1`, for which the inhibition is 7.64% (inactive).

With `C(/CCc1ccccc1)=N\n1cnnc1`, the inhibition is 8.49% (inactive).

In the case of `O=C(O)c1ccc2c(c1)C(=O)N(Cc1ccco1)C2=O`, the inhibition was -0.17% (inactive).

As to `CCN(CC)c1ccc(C(=O)O)cc1`, the inhibition was -7.19% (inactive).

Turning to `Cc1ccc(C=C2C(=O)c3ccccc3C2=O)o1`, the inhibition was 8.39% (inactive).

Regarding `O=C(O)c1ccc2c(c1)C(=O)/C(=C/c1ccccc1)C2=O`, the inhibition is 31.4% (inactive).

For the compound `Cc1ccc(C(=O)O)cc1-c1ccc(C=C2C(=O)c3ccccc3C2=O)o1`, the inhibition is 12.9% (inactive).

`O=C1C(=Cc2ccco2)C(=O)c2ccccc21`: the inhibition was 12.3% (inactive).

Consider `O=C(CN(Cc1ccccc1)C(=O)c1csnn1)NCc1ccc2c(c1)OCO2`, for which the inhibition was -2.73% (inactive).

In the case of `CCOc1ncccc1C(=O)OCCCC(=O)c1ccc(Br)cc1`, the inhibition is 2.15% (inactive).

As for `COc1ccc(-n2c(-c3ccc(Cl)cc3Cl)n[nH]c2=S)c(OC)c1`, the inhibition is -9.67% (inactive).

Consider `COc1cccc(NC(=S)N(CCc2c(C)[nH]c3ccccc23)Cc2cccs2)c1`, for which the inhibition was 6.48% (inactive).

For `COc1ccc(C(=O)Nc2ccc(C(=O)Nc3nccs3)cc2)cc1[N+](=O)[O-]`, the inhibition was 10% (inactive).

Consider `Fc1ccc(C2=Nc3cccc4cccc(c34)N2)cc1`, for which the inhibition was 16.5% (inactive).

In the case of `CC1=Nc2cccc3cccc(c23)N1`, the inhibition is -4.86% (inactive).

On to `OC1CCN(C(=S)Nc2ccc(Oc3ccccc3)cc2)CC1`, for which the inhibition was -10.8% (inactive).

Take `CCOC(=O)C1CCCN(C(=O)Nc2ccccc2)C1` (configuration not stated): the inhibition was 0.14% (inactive).

In the case of `CCOC(=O)C1CCCN(C(=O)C2CCN(C(=O)Nc3ccccc3)CC2)C1` (configuration not stated), the inhibition was 4.05% (inactive).

Regarding `O=C(Nc1ccccc1)NC1(C(=O)N2CCC(O)CC2)CCCCC1`, the inhibition is 5.54% (inactive).

On to `CCCOCC(O)CCc1n[nH]c(=S)n1-c1ccccc1` (configuration not stated), for which the inhibition is -1.65% (inactive).

Consider `Cc1ccc(C(=O)COc2ccc3ccc(=O)oc3c2)cc1`, for which the inhibition was 8.86% (inactive).

For the compound `Cc1cc(C)n(C(=O)c2ccc(NC(=O)C3COc4ccccc4O3)cc2)n1` (configuration not stated), the inhibition is -9.3% (inactive).

On to `CC(C)c1onc(C(=O)N2CCN(Cc3ccccc3)CC2)c1[N+](=O)[O-]`, for which the inhibition is -1.76% (inactive).

Consider `CNc1ncnc(Sc2nc(N)nc3nc[nH]c23)c1[N+](=O)[O-]`, for which the inhibition was -4.52% (inactive).

As for `Nc1nc(SCc2ccccc2)c2[nH]cnc2n1`, the inhibition is 5.48% (inactive).

Turning to `COc1ccc(/C=N/Nc2ccc(C(=O)O)cc2)c(OC)c1OC`, the inhibition is 5.84% (inactive).

As for `COC(=O)c1ccc(C(=O)OC)c(NC(=O)COC(=O)c2ccc(OC)c(OC)c2OC)c1`, the inhibition is -0.19% (inactive).

On to `COC(=O)c1ccc2c(c1)C(=O)/C(=C/c1ccc(O)cc1)O2`, for which the inhibition is 30.8% (inactive).

Consider `COC(=O)c1ccc(/C=C/C(=O)O)cc1`, for which the inhibition is 14.6% (inactive).

As to `C[N+]1=C(/C=C/Nc2ccccc2Cl)C(C)(C)c2ccccc21`, the inhibition is -5.94% (inactive).

In the case of `COC(=O)c1ccc2nc(C)c(C)nc2c1`, the inhibition was 2.34% (inactive).

For the compound `COC(=O)c1cn(Cc2ccccn2)c(=O)c2ccccc12`, the inhibition was 1.41% (inactive).

For `O=C(Nc1ccc(N2CCN(C(=O)c3ccccc3)CC2)cc1)c1cccnc1`, the inhibition is 4.32% (inactive).

Consider `CCn1cc(C(=O)OCC(=O)Nc2ccc(C(C)C)cc2)c(=O)c2ccc(C)nc21`, for which the inhibition was 3.76% (inactive).

With `CC(Sc1nnnn1-c1ccc(O)cc1)C(=O)NNC(=O)c1ccc(F)cc1` (configuration not stated), the inhibition is 2.11% (inactive).

Turning to `O=C(NCCN1C(=O)S/C(=C/c2ccccc2)C1=O)C1CC(=O)N(Cc2ccccc2)C1` (configuration not stated), the inhibition was 7.02% (inactive).

On to `Cc1c(C)n(CC(O)CNCCO)c2ccccc12` (configuration not stated), for which the inhibition was 18.2% (inactive).

On to `Cc1c(C)n(CC(O)CNc2ccccc2)c2ccccc12` (configuration not stated), for which the inhibition is 20.8% (inactive).

For `CN1CC(=O)N/C1=N\C(=O)Nc1ccc2c(c1)N(C)C(=O)CS2`, the inhibition was 2.74% (inactive).

On to `COc1cc(/C=C/C(=O)OCC(=O)NC(=O)NC(C)(C)C)cc(OC)c1OC`, for which the inhibition is 8.1% (inactive).

For the compound `COc1cc(/C=C/C(=O)OCC(=O)NC(=O)NC(C)C)cc(OC)c1OC`, the inhibition was 6.89% (inactive).

Consider `COc1cc(/C=C/C(=O)OCC(=O)NC(=O)NC(C)C)ccc1OCC#N`, for which the inhibition is 0.8% (inactive).

Take `COc1ccc(/C=C/C(=O)OCC(=O)NC(=O)NC(C)(C)C)cc1`: the inhibition is 2.69% (inactive).

Take `O=C1c2ccccc2NC(c2ccc([N+](=O)[O-])cc2)N1O` (configuration not stated): the inhibition was 4.29% (inactive).

Regarding `O=S(=O)(Nc1cccc(S(=O)(=O)N2CCOCC2)c1)c1ccc(Cl)s1`, the inhibition is -0.61% (inactive).

For the compound `CCc1nc2sccc2c(=O)n1N`, the inhibition was -1.25% (inactive).

Turning to `O=C(CNC(=O)c1ccccc1)NCCc1ccc(O)c(O)c1`, the inhibition was 10.9% (inactive).

Take `CCN(Cc1ccncc1)Cc1cn[nH]c1-c1ccc(OC)cc1F`: the inhibition is -2.02% (inactive).

As to `COc1ccc(CNCc2ccncc2)c(OC)c1`, the inhibition is 5.34% (inactive).

Take `CCN(Cc1ccncc1)Cc1ccc(Br)cc1`: the inhibition was 28% (inactive).

`CCN(Cc1ccccc1)Cc1ccc(OCc2ccccc2)c(OC)c1`: the inhibition is 10.8% (inactive).

Regarding `COc1ccc(NC(=O)C2CCN(S(=O)(=O)c3c(C)noc3C)CC2)cc1`, the inhibition was 8.66% (inactive).

As for `Cc1cc(C)n2nc(CC(=O)NNC(=O)COc3cccc(C)c3C)nc2n1`, the inhibition was -3.96% (inactive).

For `CCCCOCCCNC(=O)c1ccc(OC)cc1`, the inhibition is 4.46% (inactive).

On to `Cc1cc(Cl)ccc1N(CC(=O)N(C)Cc1ccccc1)S(C)(=O)=O`, for which the inhibition is 18.6% (inactive).

On to `CCC(SC1=N/C(=C/c2ccccc2OC)C(=O)N1c1ccccc1)C(=O)Nc1cc(C)on1` (configuration not stated), for which the inhibition is 12.8% (inactive).

As for `O=c1[nH]c(SCc2ccccc2)nc2c1cnn2-c1ccc(F)cc1`, the inhibition is 14% (inactive).

As to `Cc1cc(C)n2nc(C(=O)OCC(=O)N(C)CC(=O)Nc3ccccc3Cl)nc2n1`, the inhibition is 1.5% (inactive).

With `CC(C)CO/C(=N/S(=O)(=O)c1ccccc1)c1ccccc1`, the inhibition is 5.75% (inactive).

On to `CS/C(=N\S(=O)(=O)c1ccccc1)c1ccccc1`, for which the inhibition was 5.35% (inactive).

As to `COc1cc(/C=N/NC(=O)C2c3ccccc3Oc3ccccc32)ccc1O`, the inhibition was 5.77% (inactive).

As to `O=C(N/N=C\c1cccnc1)C1c2ccccc2Oc2ccccc21`, the inhibition is 3.36% (inactive).

For the compound `Cn1cc(CN2CCC(C(=O)Nc3cccc(-c4cccc(F)c4)c3)CC2)cn1`, the inhibition was 5.69% (inactive).

As for `c1ccc(NC2=NCCN2CC2CCCCCC2)cc1`, the inhibition was 7.17% (inactive).

Regarding `O=C(CSc1nnc(-c2cccnc2)o1)Nc1cccc(Cl)c1`, the inhibition is 4.31% (inactive).

On to `N#Cc1cccc(NC(=O)CCN2C(=O)C3CCCCC3C2=O)c1` (configuration not stated), for which the inhibition was -0.53% (inactive).

On to `O=C1/C(=C/c2ccc(N3CCCC3)cc2)NC(=S)N1C1CC1`, for which the inhibition is 27.1% (inactive).

Turning to `O=C1NC(=O)N(c2ccc(Cl)cc2)C(=O)/C1=C/c1ccc2c(c1)CCN2Cc1ccccc1Cl`, the inhibition is 10.3% (inactive).

Turning to `COc1ccc(NC(=O)Nc2ccc3c(c2)C(=O)N([C@H](C)CO)C[C@H](C)[C@@H](CN(C)S(C)(=O)=O)O3)cc1`, the inhibition was 11.1% (inactive).

On to `O=S(N1CCCCC1)C12CC3CC(CC(C3)C1)C2` (configuration not stated), for which the inhibition was -0.65% (inactive).

Take `CSC1=C(C#N)C(=O)NC(c2ccccc2O)S1` (configuration not stated): the inhibition is 25.9% (inactive).

For the compound `COc1cccc(NC2=C(C#N)C(=O)NC(c3cccc(OC)c3O)S2)c1` (configuration not stated), the inhibition is 36.1% (inactive).

`O=C(CCCN1C(=O)c2ccccc2C1=O)Nc1cccc(S(=O)(=O)NC2=NCCC2)c1`: the inhibition was 9.21% (inactive).

In the case of `Cc1ccc(C)c(NC(=O)COC(=O)CCC(=O)c2cccs2)c1`, the inhibition is -3.89% (inactive).

As to `COc1cccc(CNCc2ccc(C(=O)O)cc2)c1OC`, the inhibition was 1.24% (inactive).

Take `Cc1cc(=O)oc(C)c1C(=O)NCCCN1CCN(c2ccccc2F)CC1`: the inhibition was 6.67% (inactive).

Consider `CCOC(=O)c1[nH]c2ccc(C)cc2c1N=CN(CC)CC`, for which the inhibition was 17.7% (inactive).

As for `CCOC(=O)c1[nH]c2ccc(OC)cc2c1C`, the inhibition is 7.86% (inactive).

Take `CCOC(=O)c1[nH]c2cc(OC)c(OC)cc2c1NC(=O)c1nonc1C`: the inhibition is 9.89% (inactive).

Regarding `CCOC(=O)c1[nH]c2ccc(C)cc2c1N=C(C)N(C)C`, the inhibition is 9.84% (inactive).

On to `COc1ccc(NC(=O)NNC(=O)c2cc3ccccc3cc2O)cc1`, for which the inhibition is 11.5% (inactive).

As for `NC(=O)C1CCCN(S(=O)(=O)c2ccc3ccccc3c2)C1` (configuration not stated), the inhibition was 2.91% (inactive).

Turning to `Cc1onc(-c2ccccc2)c1-c1n[nH]c(=S)n1-c1ccc(C(=O)O)cc1`, the inhibition is 5.16% (inactive).

With `CC(=O)Nc1ccc(S(=O)(=O)N(C)S(=O)(=O)c2ccc(F)cc2)cc1`, the inhibition is 10.5% (inactive).

As for `CC(=O)c1cc(CN2CCN(Cc3ccc(C)cc3)C(CCO)C2)cs1` (configuration not stated), the inhibition is 11.3% (inactive).

In the case of `CCOC(=O)N1CCN(Cc2ccc3ccccc3c2)CC1`, the inhibition is 28.6% (inactive).

Consider `CC(CCN1CCN(c2ccccc2)CC1)c1ccccc1` (configuration not stated), for which the inhibition is 0.31% (inactive).

As to `O=S(=O)(c1ccc2ccccc2c1)N1CCN(CCO)CC1`, the inhibition is 1.28% (inactive).

Consider `O=[N+]([O-])c1ccccc1CN1CCN(Cc2ccc3ccccc3c2)CC1`, for which the inhibition is 28.3% (inactive).

Consider `CC(CCN1CCOCC1)c1ccccc1` (configuration not stated), for which the inhibition was 22.5% (inactive).

Regarding `c1ccc2cc(CN3CCOCC3)ccc2c1`, the inhibition was 1.35% (inactive).

With `CC1c2[nH]c3ccccc3c2CCN1S(C)(=O)=O` (configuration not stated), the inhibition is 1.37% (inactive).

Regarding `Cc1ccc2cc(/C=N/NC(=O)c3ccc(F)cc3)c(Cl)nc2c1`, the inhibition was 5.25% (inactive).

Regarding `Cc1ccccc1NS(=O)(=O)c1cc(C(=O)Nc2cccc([N+](=O)[O-])c2)ccc1C`, the inhibition was 8.26% (inactive).
